From PubChem BioAssay
Shn3 3UTR inh: reduces Shn3 3'UTR luciferase signal in osteoblasts; Clone20 osteoblast Shn3 3'UTR firefly luciferase, 24 h; inhibition, % at 12.5 µM; actives 0.52% (n = 360,000); AID 588674;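 active = mean inhibition of at least 75% with every replicate also reaching 75%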
KKLEB cytotox: reduces viability of KKLEB cystic fibrosis airway cells; AID 602141; activity change (cytotoxicity), % at 5 µM; KKLEB CF airway cells viability, ATPlite luminescence, overnight; stronger effect = lower value; cells stimulated with P. aeruginosa culture filtrate; actives 0.36% (n = 360,000);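 active = corrected activity change at or below -50% at 5 µM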
Peg3 prom inh: inhibitors of Peg3 promoter | HeLa PEG-Prom luciferase reporter, luminescence, overnight | inhibition, % at 20 µM | actives 1.7% (n = 360,000);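 active = inhibition of at least 50% at 20 µM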
TRPM1 prom inh: MITF TRPM1 promoter inhibition in SK-MEL-5 cells; inhibition, % at 12.5 µM; actives 0.83% (n = 330,000); SK-MEL-5 TRPM1 promoter luciferase, 24 h;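 active = mean inhibition across replicates of 60% or more, whatever share of single replicates reaches that level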
HIF-2a block: HIF-2a inhibition; 786-0 RCC cells HIF-2a reporter, luciferase luminescence, overnight; inhibition, % at 18.8 µM; actives 0.72% (n = 360,000); AID 624352;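 active = inhibition of the luminescence signal of 40% or more relative to plate controls, in a single-dose primary screen at 18.75 µM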
CF NFkB inh: inhibitors of cystic fibrosis induced NF-kB. KKLEB NF-kB-GFP reporter, PAF-induced, GFP fluorescence overnight. inhibition, % at 5 µM. actives 0.86% (n = 360,000). AID 588850;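 active = at least 50% inhibition at 5 µM, scaled per plate between neutral and stimulator controls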;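 also: PAF is a Pseudomonas aeruginosa culture filtrate used as stimulus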
Numbers stand for hits; n = inactive; x = not tested or not shown. This is a sample that favours compounds with a hit; in the whole collection about 2.8% have one here.

SMILES	Shn3 3UTR inh	KKLEB cytotox	Peg3 prom inh	TRPM1 prom inh	HIF-2a block	CF NFkB inh
O=C(CSc1nnnn1-c1ccccc1)Nc1ccccc1	n	n	n	n	n	n
Cc1ccc(CNC(=O)c2cc3cc(Br)ccc3oc2=N)cc1	n	n	n	n	n	n
CC(C)(C)Cc1c(-c2ccccc2)nc2ccc(Cl)cn12	n	n	n	x	n	n
O=C(O)COc1ccc(C=C2SC(=S)N(c3ccccc3)C2=O)cc1	n	n	n	n	43	n
COc1ccc(NC(=O)C2CCN(S(=O)(=O)c3cn(C)nc3C)CC2)cc1	n	n	n	n	n	n
Nn1c(SCC(=O)Nc2cccnc2Cl)nnc1-c1ccccc1	n	n	n	n	n	n
COc1ccc(-c2cc(NC=O)c3ncc(-c4ccc(C(C)=O)cc4)n3c2)cn1	n	n	56.8	x	n	n
CCOC1=C2[C@H](c3ccc(CC)cc3)N(S(=O)(=O)c3ccc(C)cc3)C[C@H]2C(C#N)(C#N)C(C#N)(C#N)C1	95.5	n	88.8	x	61.8	n
O=C(Nc1ccc2[nH]c(=O)[nH]c2c1)c1ccc([N+](=O)[O-])o1	n	n	n	n	n	n
CCC(C)(C)NC(=O)c1ccc(Sc2nncn2C)c([N+](=O)[O-])c1	n	n	n	n	n	n
S=C(Nc1cccc(Cl)c1)N(CCCN1CCCC1)Cc1cccn1Cc1ccc(Cl)cc1	n	n	100	n	n	n
CC(=O)Nc1cc2nn(-c3ccccc3)nc2cc1Cl	n	n	n	n	n	n
COc1cccc(OCCn2cc(C(C)=O)c3ccccc32)c1	87.3	n	n	n	n	n
O=C(NCCCN1CCOCC1)c1cc(-c2cccs2)on1	n	n	n	n	n	n
O=C(CCn1cnc(-c2ccccc2)c1-c1ccccc1)N/N=C/c1ccc(O)cc1	n	n	n	n	n	n
CCc1ccc(S(=O)(=O)/N=C2\C=C(NS(=O)(=O)c3ccccc3)C(=O)c3ccccc32)cc1	n	n	n	n	n	69.0
Cc1ccc(S(=O)(=O)/N=c2\ccc(Cl)cn2C(F)F)cc1	n	n	n	n	n	n
CCCCNC(=O)c1nc(-c2ccccc2)oc1-c1ccc(Cl)cc1	x	x	x	x	n	x
COc1ccc(/C=C2\SC(=S)N(CCC(=O)N3CCCCC3)C2=O)cc1	n	n	50	n	76	n
CC(C)OC(=O)c1ccc(NCc2cc(O)ccc2O)cc1	95	n	n	n	n	72
O=[N+]([O-])c1ccc(-c2c(O)c3ccccc3c3nc4ccccc4nc23)cc1	n	n	51.8	n	n	n
CN1CCN(Cc2nc3ccccc3c(=O)n2Cc2nc(-c3cccc([N+](=O)[O-])c3)cs2)CC1	n	n	50	n	n	n
CC(=O)C1=CCC(c2ccccc2Cl)N(S(=O)(=O)c2ccc(C)cc2)C1 (stereo not drawn)	n	n	n	x	n	n
COc1ccccc1C(=O)Nc1nc(-c2ccc(S(=O)(=O)N3CCOCC3)cc2)cs1	88.9	n	95.5	81.5	n	n
Cc1cccc(-c2nc3c(c(=O)c4ccccc4n3C)c(=O)n2-c2ccccc2)c1	n	n	n	n	n	n
SMILES	Shn3 3UTR inh	KKLEB cytotox	Peg3 prom inh	TRPM1 prom inh	HIF-2a block	CF NFkB inh
CC1(C(=O)NS(=O)(=O)c2ccc(Cl)cc2)CCN1C(=O)C1(c2ccc(Cl)cc2)CCC1 (stereo not drawn)	n	n	n	x	n	n
COc1ccc(N)c2c1C(=O)c1ccccc1C2=O	n	n	n	n	n	n
CC(C)(C)OC(=O)[C@H](Cc1ccccc1)NC(=O)c1[nH]cnc1C(=O)Nc1cccc(Cl)c1	n	n	n	n	n	n
Cc1cccc(NC(=O)c2ccc([N+](=O)[O-])o2)c1C	n	n	n	n	n	n
CN(C)c1ccc2nc3ccc(=[N+](C)C)cc-3sc2c1	n	n	n	73	n	79
CCOC(=O)N1CCN(C(=O)c2ccc(Cn3c(=S)[nH]c4cc5c(cc4c3=O)OCO5)cc2)CC1	n	n	n	63	n	n
CC(=NNC(=S)N1CC2CCC(CC2)C1)c1cnccn1	84	n	n	65	n	n
S=C(NCCc1ccccc1)Nc1cccc2cnccc12	89	n	n	n	n	n
CC(=O)c1cn(CCOc2cc(C)ccc2C)c2ccccc12	89.9	n	n	n	n	n
CC(C)(C)c1ccc(-c2cn(-c3ccc(Br)cc3)c3[n+]2CCCS3)cc1	n	n	n	90	n	n
CC(C)C(=O)NC(c1cccs1)c1cc([N+](=O)[O-])c2cccnc2c1O (stereo not drawn)	n	n	56	n	n	n
COc1ccc(C(=O)N(C)C(C)c2nccs2)cc1OC1CCN(C(C)=O)CC1 (stereo not drawn)	n	n	n	x	n	n
Oc1ccc(C=Nc2ccc(N3CCOCC3)cc2)c(O)c1	n	n	n	n	n	n
CCOC(=O)c1ccc(Nc2sc(C(=O)c3cccc([N+](=O)[O-])c3)c(N)c2C#N)cc1	n	n	52	n	n	n
CSc1ccc2c(c1)C(N1CCN(C)CC1)Cc1ccc(F)cc1S2 (stereo not drawn)	n	n	115.2	x	n	n
COc1ccc2c(c1)CC(N1CCN(C)CC1)c1cc(OC)ccc1S2 (stereo not drawn)	n	n	68.9	n	n	n
N#C/C(=C/c1ccc(N2CCOCC2)o1)c1ccc(Cl)cc1	91	n	n	n	n	n
O=C1C2CC=CCC2C(=O)N1Cc1ccccc1 (stereo not drawn)	n	n	n	n	n	n
CCCCCc1cc(=O)oc2c(C(CCN3CCCC(C)C3)c3cc(OC)c(OC)c(OC)c3)c(OC)cc(OC)c12 (stereo not drawn)	n	n	101	73	n	n
Cc1cc(C)cc(N=c2c([N+](=O)[O-])nn(-c3ccc4c(c3)OCCO4)n2O)c1	n	n	n	n	n	n
COc1cccc(CNc2nc3cc(-c4ccccc4)sc3c(=O)n2C)c1	n	n	n	x	n	n
CC(C)NC(=O)N(C)C[C@H]1Oc2ccc(NC(=O)Cc3ccccc3)cc2C(=O)N([C@H](C)CO)C[C@@H]1C	n	n	n	n	n	n
CCCn1c(N)c(C(=O)CSc2nnc(-c3cccs3)n2C2CC2)c(=O)[nH]c1=O	n	n	n	n	n	n
COc1ccccc1-c1cc(C(F)(F)F)nc(S(=O)(=O)CCCC(=O)NC(C)C)n1	n	-93.9	112.7	86.1	89.7	88.2
CC(=O)Oc1ccccc1/C=C/c1ccc2ccccc2[n+]1C	n	n	n	n	n	n
O=C1SCCN1N=Cc1ccc([N+](=O)[O-])o1	n	n	n	66	n	n
